The supplement of paper PMC11001985

Compound: C#CCNC(=O)CCSSCCC(=O)NCCc1ccc(C=O)c(C=O)c1
Assay: lysine labeling ratio R10:1 (500 µM / 50 µM probe), SILAC-ABPP in living cells; higher = lower intrinsic lysine reactivity toward the probe, active = 2 or less
Details: HeLa; probe concentrations 500 vs 50 µM
Method in brief: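 For each lysine, R is the median over forward and reverse replicates of the filtered median MS1 peptide ratio of high probe to low probe. The probe, an alkyne-tagged, disulfide-linked lysine probe, was given at 500 µM or 50 µM to living SILAC light and heavy HeLa cells in PBS at room temperature, with label swaps. Values are capped at 20.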

Sequence of UniProt O00159 (O00159 whole entry): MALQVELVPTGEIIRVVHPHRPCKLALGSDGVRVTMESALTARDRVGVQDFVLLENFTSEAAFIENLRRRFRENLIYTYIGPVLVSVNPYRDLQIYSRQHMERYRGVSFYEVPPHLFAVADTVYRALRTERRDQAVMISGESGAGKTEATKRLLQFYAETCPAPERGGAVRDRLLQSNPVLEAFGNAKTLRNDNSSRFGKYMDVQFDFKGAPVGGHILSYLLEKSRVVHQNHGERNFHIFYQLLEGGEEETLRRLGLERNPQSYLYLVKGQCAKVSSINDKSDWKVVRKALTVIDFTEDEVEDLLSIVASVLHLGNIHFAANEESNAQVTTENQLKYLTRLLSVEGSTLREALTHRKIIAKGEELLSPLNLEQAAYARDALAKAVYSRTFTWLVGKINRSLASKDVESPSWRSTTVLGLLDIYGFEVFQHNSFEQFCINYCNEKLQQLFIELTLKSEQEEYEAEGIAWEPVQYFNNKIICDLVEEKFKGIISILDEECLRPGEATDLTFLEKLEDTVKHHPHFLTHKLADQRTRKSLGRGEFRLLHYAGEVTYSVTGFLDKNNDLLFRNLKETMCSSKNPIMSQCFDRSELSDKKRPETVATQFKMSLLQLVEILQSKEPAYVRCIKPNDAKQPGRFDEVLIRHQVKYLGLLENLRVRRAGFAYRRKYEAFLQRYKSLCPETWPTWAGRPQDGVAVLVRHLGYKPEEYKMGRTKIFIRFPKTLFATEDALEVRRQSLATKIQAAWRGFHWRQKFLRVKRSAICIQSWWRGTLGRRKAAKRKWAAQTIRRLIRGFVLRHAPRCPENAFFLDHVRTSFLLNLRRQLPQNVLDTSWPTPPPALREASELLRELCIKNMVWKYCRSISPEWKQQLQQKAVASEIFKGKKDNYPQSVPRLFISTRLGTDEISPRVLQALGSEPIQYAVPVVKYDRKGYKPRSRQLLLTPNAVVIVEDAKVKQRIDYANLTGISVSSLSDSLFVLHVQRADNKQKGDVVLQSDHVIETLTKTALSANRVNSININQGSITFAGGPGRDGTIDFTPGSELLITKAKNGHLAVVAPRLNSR
Sequence of UniProt P21333 (P21333 whole entry): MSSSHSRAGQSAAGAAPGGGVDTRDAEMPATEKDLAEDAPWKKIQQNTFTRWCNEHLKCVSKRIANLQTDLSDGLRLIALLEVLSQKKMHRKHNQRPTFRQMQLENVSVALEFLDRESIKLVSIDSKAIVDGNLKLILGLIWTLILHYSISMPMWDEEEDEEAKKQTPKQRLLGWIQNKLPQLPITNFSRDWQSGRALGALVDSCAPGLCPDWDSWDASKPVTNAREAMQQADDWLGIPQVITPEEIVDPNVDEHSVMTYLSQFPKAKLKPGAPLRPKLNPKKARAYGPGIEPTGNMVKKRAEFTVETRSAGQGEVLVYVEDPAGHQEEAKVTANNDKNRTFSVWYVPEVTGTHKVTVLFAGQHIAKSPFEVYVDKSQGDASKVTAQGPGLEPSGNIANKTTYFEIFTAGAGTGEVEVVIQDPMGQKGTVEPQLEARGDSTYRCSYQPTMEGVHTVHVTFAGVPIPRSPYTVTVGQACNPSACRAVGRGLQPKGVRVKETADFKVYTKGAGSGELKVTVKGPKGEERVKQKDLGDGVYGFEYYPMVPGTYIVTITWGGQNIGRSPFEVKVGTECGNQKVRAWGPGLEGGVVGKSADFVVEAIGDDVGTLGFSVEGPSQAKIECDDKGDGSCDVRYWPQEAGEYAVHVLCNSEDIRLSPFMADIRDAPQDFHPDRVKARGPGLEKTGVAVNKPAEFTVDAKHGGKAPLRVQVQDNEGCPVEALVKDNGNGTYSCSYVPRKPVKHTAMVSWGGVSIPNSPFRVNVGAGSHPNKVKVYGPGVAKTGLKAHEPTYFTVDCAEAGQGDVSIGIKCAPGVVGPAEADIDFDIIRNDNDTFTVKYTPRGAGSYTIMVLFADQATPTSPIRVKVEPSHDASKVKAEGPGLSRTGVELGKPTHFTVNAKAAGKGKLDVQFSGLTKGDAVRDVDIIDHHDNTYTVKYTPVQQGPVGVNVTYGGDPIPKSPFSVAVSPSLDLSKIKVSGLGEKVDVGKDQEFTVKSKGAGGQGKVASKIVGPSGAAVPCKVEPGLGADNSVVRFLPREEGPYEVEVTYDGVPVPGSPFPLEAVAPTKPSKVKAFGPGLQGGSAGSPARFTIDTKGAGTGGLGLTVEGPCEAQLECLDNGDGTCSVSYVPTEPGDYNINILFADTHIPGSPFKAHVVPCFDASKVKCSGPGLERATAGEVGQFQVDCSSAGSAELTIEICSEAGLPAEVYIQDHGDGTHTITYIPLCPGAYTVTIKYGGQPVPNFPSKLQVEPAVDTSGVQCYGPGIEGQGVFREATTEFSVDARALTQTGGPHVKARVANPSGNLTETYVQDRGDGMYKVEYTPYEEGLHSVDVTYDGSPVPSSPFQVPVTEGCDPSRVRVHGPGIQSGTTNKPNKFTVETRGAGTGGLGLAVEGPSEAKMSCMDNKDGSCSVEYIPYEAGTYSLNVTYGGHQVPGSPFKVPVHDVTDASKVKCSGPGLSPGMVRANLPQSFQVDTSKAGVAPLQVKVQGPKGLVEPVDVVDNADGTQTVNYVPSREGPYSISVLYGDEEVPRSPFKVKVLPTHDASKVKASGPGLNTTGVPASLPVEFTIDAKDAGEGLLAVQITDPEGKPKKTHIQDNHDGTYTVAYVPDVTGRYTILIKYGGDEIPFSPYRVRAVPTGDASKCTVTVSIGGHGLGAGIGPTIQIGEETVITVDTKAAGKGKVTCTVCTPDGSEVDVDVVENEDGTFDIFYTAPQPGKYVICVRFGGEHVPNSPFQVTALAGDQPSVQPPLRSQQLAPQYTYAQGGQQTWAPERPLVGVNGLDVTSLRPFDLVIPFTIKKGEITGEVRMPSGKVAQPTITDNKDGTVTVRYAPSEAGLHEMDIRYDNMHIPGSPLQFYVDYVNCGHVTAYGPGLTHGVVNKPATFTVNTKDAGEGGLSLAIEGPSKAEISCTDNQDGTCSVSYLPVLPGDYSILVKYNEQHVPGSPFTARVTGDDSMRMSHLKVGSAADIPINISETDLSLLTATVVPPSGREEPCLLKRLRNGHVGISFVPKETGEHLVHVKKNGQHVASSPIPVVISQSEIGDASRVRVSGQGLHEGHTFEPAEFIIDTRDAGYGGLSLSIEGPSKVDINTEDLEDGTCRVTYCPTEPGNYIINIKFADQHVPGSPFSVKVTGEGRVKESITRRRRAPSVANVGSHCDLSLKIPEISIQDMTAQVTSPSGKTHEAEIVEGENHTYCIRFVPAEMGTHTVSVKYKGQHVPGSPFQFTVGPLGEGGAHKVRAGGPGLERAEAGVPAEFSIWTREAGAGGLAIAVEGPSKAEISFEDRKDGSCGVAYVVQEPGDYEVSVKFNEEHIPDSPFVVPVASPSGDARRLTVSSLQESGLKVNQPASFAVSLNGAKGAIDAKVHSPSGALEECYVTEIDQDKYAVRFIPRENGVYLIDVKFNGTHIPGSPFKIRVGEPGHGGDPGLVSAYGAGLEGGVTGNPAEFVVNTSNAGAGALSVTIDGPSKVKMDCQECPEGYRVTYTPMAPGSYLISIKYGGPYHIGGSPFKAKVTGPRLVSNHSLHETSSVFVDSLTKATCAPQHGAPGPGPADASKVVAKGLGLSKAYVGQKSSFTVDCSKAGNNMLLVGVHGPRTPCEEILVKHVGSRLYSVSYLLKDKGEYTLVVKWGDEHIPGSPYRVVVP
Sequence of UniProt Q9HB71 (Q9HB71 whole entry): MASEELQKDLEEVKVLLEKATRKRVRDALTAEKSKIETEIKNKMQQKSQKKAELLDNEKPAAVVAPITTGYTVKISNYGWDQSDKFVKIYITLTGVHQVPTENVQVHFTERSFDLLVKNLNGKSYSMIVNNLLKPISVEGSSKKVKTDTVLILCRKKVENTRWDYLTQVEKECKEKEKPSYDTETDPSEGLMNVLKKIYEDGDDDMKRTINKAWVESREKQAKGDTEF
Sequence of UniProt P50990 (P50990 whole entry): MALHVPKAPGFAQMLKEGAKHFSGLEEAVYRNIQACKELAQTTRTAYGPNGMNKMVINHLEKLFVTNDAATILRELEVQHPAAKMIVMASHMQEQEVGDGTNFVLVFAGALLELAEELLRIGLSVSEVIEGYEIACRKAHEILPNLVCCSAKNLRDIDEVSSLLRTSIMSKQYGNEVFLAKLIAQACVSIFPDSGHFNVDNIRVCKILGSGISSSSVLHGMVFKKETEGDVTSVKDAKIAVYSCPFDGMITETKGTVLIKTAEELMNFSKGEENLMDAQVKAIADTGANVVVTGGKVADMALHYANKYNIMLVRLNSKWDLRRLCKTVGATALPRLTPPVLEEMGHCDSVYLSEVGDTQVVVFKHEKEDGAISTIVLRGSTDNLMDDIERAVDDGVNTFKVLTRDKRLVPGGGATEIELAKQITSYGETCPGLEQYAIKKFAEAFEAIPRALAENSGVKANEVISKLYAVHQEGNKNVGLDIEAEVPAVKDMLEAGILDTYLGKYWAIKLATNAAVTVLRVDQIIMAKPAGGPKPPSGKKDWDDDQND
Sequence of UniProt P0C0S5 (P0C0S5 whole entry): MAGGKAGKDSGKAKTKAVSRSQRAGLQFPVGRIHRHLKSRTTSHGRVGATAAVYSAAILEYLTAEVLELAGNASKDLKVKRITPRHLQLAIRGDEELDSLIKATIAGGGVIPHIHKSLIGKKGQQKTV
Sequence of UniProt P34741 (P34741 whole entry): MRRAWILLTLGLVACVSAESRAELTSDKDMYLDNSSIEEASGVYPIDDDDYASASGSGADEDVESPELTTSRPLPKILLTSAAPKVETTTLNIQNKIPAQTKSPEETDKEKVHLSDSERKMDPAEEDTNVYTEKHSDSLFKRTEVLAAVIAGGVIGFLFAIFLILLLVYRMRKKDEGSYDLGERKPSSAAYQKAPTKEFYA

Target | lysine labeling ratio R10:1
FAT4 (lysine site: K2004) (UniProt Q6V0I7) | 1.27 (active)
PPL (lysine site: K1339) (UniProt O60437) | 1.34 (active)
SLC4A2 (lysine site: K975) (UniProt P04920) | 2.29 (inactive)
LAMA5 (lysine site: K1227) (UniProt O15230) | 2.71 (inactive)
SDC2 (lysine site: K111) (UniProt P34741) | 1.38 (active)
HNRNPM (lysine site: K239) (UniProt P52272) | 1.67 (active)
UniProt Q8WXI7 (lysine site: K13676) | 3.84 (inactive)
LNPEP (lysine site: K624) (UniProt Q9UIQ6) | 0.72 (active)
CACYBP (lysine site: K19) (UniProt Q9HB71) | 7.06 (inactive)
COL5A1 (lysine site: K1708) (UniProt P20908) | 1.7 (active)
RPS3 (lysine site: K75) (UniProt P23396) | 2.68 (inactive)
SPTAN1 (lysine site: K274) (UniProt Q13813) | 2.28 (inactive)
UniProt Q12904 (lysine site: K35) | 1.92 (active)
CLPTM1 (lysine site: K224) (UniProt O96005) | 1.69 (active)
PIEZO1 (lysine site: K113) (UniProt Q92508) | 4.13 (inactive)
SPTBN1 (lysine site: K1939) (UniProt Q01082) | 3.41 (inactive)
CRIM1 (lysine site: K176) (UniProt Q9NZV1) | 2.01 (inactive)
FLNA (lysine site: K1071) (UniProt P21333) | 3.76 (inactive)
CSPG4 (lysine site: K831) (UniProt Q6UVK1) | 5.17 (inactive)
UniProt P0C0S5 (lysine site: K16) | 1.12 (active)

Target | lysine labeling ratio R10:1
EPRS (lysine site: K328) (UniProt P07814) | 1.73 (active)
PDCD6IP (lysine site: K374) (UniProt Q8WUM4) | 5.72 (inactive)
UniProt Q9NYU2 (lysine site: K362) | 3.31 (inactive)
FLNA (lysine site: K2387) (UniProt P21333) | 11.9 (inactive)
ANXA3 (lysine site: K263) (UniProt P12429) | 1.92 (active)
LRP1 (lysine site: K3910) (UniProt Q07954) | 1.43 (active)
MYO1C (lysine site: K404) (UniProt O00159) | 1.66 (active)
OSBPL5 (lysine site: K446) (UniProt Q9H0X9) | 1.7 (active)
UniProt P62899 (lysine site: K31) | 1.97 (active)
AHNAK (lysine site: K2993) (UniProt Q09666) | 1 (active)
CSE1L (lysine site: K17) (UniProt P55060) | 1.76 (active)
COPA (lysine site: K1134) (UniProt P53621) | 2.48 (inactive)
RPL5 (lysine site: K178) (UniProt P46777) | 4.17 (inactive)
UniProt P02533 (lysine site: K405) | 7.37 (inactive)
FZD1 (lysine site: K273) (UniProt Q9UP38) | 4.28 (inactive)
CACYBP (lysine site: K223) (UniProt Q9HB71) | 1.74 (active)
VASN (lysine site: K506) (UniProt Q6EMK4) | 5.1 (inactive)
MYO1C (lysine site: K781) (UniProt O00159) | 1.34 (active)
UniProt Q15149 (lysine site: K1996) | 3.69 (inactive)
CCT8 (lysine site: K326) (UniProt P50990) | 3.67 (inactive)
